In PubChem BioAssay (NCATS):
Values joined by “and” are separate entries in the source; they are usually repeats but may differ in a detail not shown here. Equal entries are not always repeated. Records with an inconclusive call do not appear. A number with no mark means an inactive call. The call rests on the fitted dose curve; in most records, active means well fitted activation curve with a large enough effect in the signal ratio (not every such curve was filed as active); inconclusive means small, poorly fitted or top-dose-only effect, or a change in a side signal; inactive means flat fitted curve, though single readings scatter; the % refers to the signal ratio.

experiment: qHTS assay for small molecule activators of the p53 signaling pathway (AID 651743); conditions: HCT-116 p53RE-bla, beta-lactamase FRET ratio, 16 h; active compounds read high; further: series mostly up to about 92 µM; % of control where 0% means no effect
Source text: National Center for Advancing Translational Sciences [NCATS] NIH Chemical Genomics Center [NCGC] U.S. Environmental Protection Agency [EPA] National Institutes of Environmental Health Sciences [NIEHS] National Toxicology Program [NTP] Assay Overview: p53, a tumor suppressor protein, is activated following cellular insult, including DNA damage and other cellular stresses. The activation of p53 regulates cell fate by inducing DNA repair, cell cycle arrest, apoptosis, or cellular senescence. The activation of p53, therefore, is a good indicator of DNA damage and other cellular stresses. The CellSensor p53RE-bla HCT-116 cell line (Invitrogen) contains a stably integrated beta-lactamase reporter gene under control of the p53 response elements. The activation of the report gene under culture conditions can be detected by fluorescence intensity. This cell line can be used to screen chemicals in a 1536-well plate format and to identify agonists that activate p53 signaling pathway.
Assay Protocol Summary: The p53RE-bla cells were dispensed at 4,000 cells/5 ul/well in 1536-well black wall/clear bottom plates using a Multidrop dispenser. After the assay plates were incubated at a 37 C/5% CO2 incubator for 5 hours, 23 nL of compounds dissolved in DMSO, positive controls or DMSO only was transferred to the assay plate by a pin tool. The plates were incubated at 37 C for 16 hours. After 1 uL of LiveBLAzer B/G FRET substrate was added using a Flying Reagent Dispenser, the plates were incubated at room temperature for 2 hours, and fluorescence intensity was measured by an Envision plate reader.

SMILES	activation
Nc1ccc(F)cc1F	-3.46%
COc1ccc(N)c(OC)c1	1.84%
CCCCC(=O)N(C)C	-1.85%
O=P(O)(OCc1ccccc1)OCc1ccccc1	-2.58%
CCOC(C)(C)C	-0.539%
CCOc1cc(OCC)c(C(C)=O)cc1OCC	-3.93%
Cc1ccc(C)c(O)c1	0.75%
C1CCOC1	1.06%
C/C=C1\CC2C=CC1C2 (stereo not given)	0.178%
O=Nc1ccc(NO)cc1	-5.55%
N#CC1(O)CCCCC1	0.526%
CC(C)=CCC/C(C)=C/C=O	-0.8% and -0.838%
ClC/C=C/CCl	-2.54%
ClCCl	-4.34%
O=C(O)c1ccc(C(=O)O)cc1	-0.449% and 6.06%
CNC(=O)N(c1ccccc1)c1ccccc1	0.514%
O=Cc1ccc(CO)o1	-2.06%
CCOC(=O)C(C)C(C)=O (stereo not given)	6.52%
CSCCC=O	-3.46%
CC(C)C=O	0.787%

SMILES	activation
CCCC=O	-2.76%
Cc1ccc(CO)cc1	-4.79%
NCCCCCCN	-1.12%
Clc1ccc(Cl)c(Cl)c1Cl	-4.49% and 4.59%
CC(=O)c1cccc([N+](=O)[O-])c1	-3.72%
CCC1CO1 (stereo not given)	-2.66%
CC(C)Cc1nccs1	0.156%
CCCCC(CC)COC(=O)CCCCC(=O)OCC(CC)CCCC (stereo not given)	-0.514% and -0.3%
CC(C)=CCl	-2.89%
CCCCCCCCC/C=C/CC1CC(=O)OC1=O (stereo not given)	3.69%
O=[N+]([O-])c1ccccc1CCO	-1.31%
COc1cccc(N)c1	-3.72%
CCCC(C)CO (stereo not given)	0.0206%
COCCOC(=O)c1ccccc1C(=O)OCCOC	-1.05%
Nc1ccccc1S(=O)(=O)O	-0.779%
CCC=O	-0.942%
CC=C(Cl)Cl	-2.14%
OC(CCl)CCl	-1.36%
CC(N)CN (stereo not given)	-0.238%
Cc1ccc([N+](=O)[O-])c(N)c1	-3.31%
